This is an account of results in PubChem BioAssay (EPA / NIEHS).

Test [1] can be described thus: APR_HepG2_CellCycleArrest_1hr: Apredica 1-hour HepG2 Assay for Cell Cycle Arrest (AID 2282666). As to conditions: high-content imaging, actives raise or lower the signal. In short, it runs like this: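 Cell cycle arrest scored from nuclear DNA content (Hoechst 33342) using high-content imaging of fixed HepG2 cells after 1 h treatment across 0.39–200 uM, in duplicate. Gain or loss fitted relative to 0.5% DMSO.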

Test [2] in a line: ACEA_ER_80hr: ACEA Biosciences xCELLigence Real-Time Cell Analysis on Estrogen Receptor Agonism for Proliferation (AID 2282667; active = hit-call score of the fitted dose curve at least 0.9, where 1 is the maximum). As to conditions: T47D proliferation, impedance (xCELLigence), 80 h. An outline of the steps: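 Estrogen-driven proliferation is captured as electrode impedance in T47D cells 80 h after compound addition. Test articles ran at 8 concentrations, 1:4 dilutions from 100 uM final, in two replicate plates.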

A short description of test [3]: APR_HepG2_CellLoss_1hr: Apredica 1-hour HepG2 Assay for Cell Loss (AID 2282668).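 Also: curves fitted both ways against DMSO so gain or loss of cells counts.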 As to conditions: high-content imaging. An outline of the steps: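 Cell number comes from high-content imaging of Hoechst-labelled nuclei in fixed HepG2 cells. Cells were exposed for 1 h to ten concentrations from 0.39 to 200 uM in 0.5% DMSO. Gain or loss was fitted against DMSO controls.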

A short description of test [4]: APR_HepG2_MicrotubuleCSK_1hr: Apredica 1-hour HepG2 Assay for Microtubule CSK Stabilty (AID 2282669). As to conditions: HepG2 microtubule cytoskeleton imaging, actives raise or lower the signal. In short, it runs like this:
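Alpha-tubulin immunofluorescence, imaged by automated high-content microscopy with Hoechst nuclear segmentation, measured cytoskeletal change after 1 h dosing of HepG2 at 0.39–200 uM in 0.5% DMSO. Activity fitted in both directions relative to DMSO.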

A short description of test [5]: APR_HepG2_NuclearSize_1hr: Apredica 1-hour HepG2 Assay for Nuclear Size (AID 2282670). As to conditions: high-content imaging, actives raise or lower the signal. In short, it runs like this:
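Nuclear size measured by high-content imaging of Hoechst 33342 nuclear stain after formaldehyde fixation; human HepG2 line exposed 1 hr to compounds at 0.39–200 uM in 0.5% DMSO, with bidirectional curve fitting relative to DMSO.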

Test [6] is described as follows: APR_HepG2_p53Act_1hr: Apredica 1-hour HepG2 Assay for p53 Activation (AID 2282671). As to conditions: high-content imaging, actives raise or lower the signal. In short, it runs like this:
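After 1 h exposure (0.39–200 uM, 0.5% DMSO final, duplicates), fixed HepG2 cells were labelled with anti-p53 antibody plus Hoechst nuclear stain. Fluorescence quantified by automated 20x imaging; changes fitted in both directions against DMSO.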

A short description of test [7]: APR_HepG2_MitoticArrest_1hr: Apredica 1-hour HepG2 Assay for Mitotic Arrest (AID 2282672). As to conditions: high-content imaging, actives raise or lower the signal. An outline of the steps:
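Ten-point concentration series (0.39 to 200 uM, duplicates, 0.5% v/v DMSO) applied to human HepG2 liver cells for 1 hr. High-content imaging of phospho-histone H3 and Hoechst-stained nuclei after fixation and permeabilization; DMSO-normalised bidirectional fit.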

The nature of test [8]: APR_HepG2_P-H2AX_1hr: Apredica 1-hour HepG2 Assay for H2AX Phosphorylation (AID 2282673). As to conditions: high-content imaging, actives raise or lower the signal. An outline of the steps:
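Phospho-H2A.x immunofluorescence (1:200, FITC secondary) plus Hoechst nuclear stain, quantified by high-content imaging in HepG2 after 1 hr compound exposure. Ten concentrations, 0.39 to 200 uM, in duplicate with 0.5% DMSO; fit both directions against DMSO.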

Test [9] is described as follows: APR_HepG2_MitoMass_1hr: Apredica 1-hour HepG2 Assay for Mitochondrial Mass (AID 2282674). As to conditions: high-content imaging, actives raise or lower the signal. In short, it runs like this: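 Mitochondrial mass is taken from MitoTracker Red CMXRos (250 nM, 30 min, pre-fixation) fluorescence imaged at 20x in HepG2 cells. Exposure lasted 1 hr across ten concentrations, 0.39 to 200 uM, 0.5% DMSO; DMSO baseline, bidirectional fitting.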

Test [10] in a line: APR_HepG2_MitoMembPot_1hr: Apredica 1-hour HepG2 Assay for Mitochondrial Membrane Potential (AID 2282675). As to conditions: imaging, actives raise or lower the signal. In short, it runs like this: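 Mitochondrial membrane potential read as MitoTracker Red CMXRos intensity by automated imaging of fixed HepG2 cells. Dye at 250 nM for 30 min pre-fixation; compounds 0.39 to 200 uM for 1 hour, duplicate wells, 0.5% DMSO.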

Test [11] is described as follows: APR_HepG2_CellCycleArrest_24hr: Apredica 24-hour HepG2 Assay for Cell Cycle Arrest (AID 2282905).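 Also: cell cycle arrest scored as ratio of 2N to 4N nuclear DNA content.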 As to conditions: imaging, actives raise or lower the signal. An outline of the steps:
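After 24 h exposure at 0.39–200 uM in 0.5% DMSO, fixed cells received Hoechst 33342 staining. Imaging quantified per-nucleus DNA content; gain or loss fitted against DMSO controls.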

The nature of test [12]: APR_HepG2_StressKinase_1hr: Apredica 1-hour HepG2 Assay for Stress Kinase (AID 2282906). As to conditions: HepG2 stress kinase (phospho-c-Jun) imaging, actives raise or lower the signal. In short, it runs like this:
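High-content imaging of phospho-c-Jun immunostaining (with Hoechst nuclear identification) after a 1 h exposure of HepG2 cells to 10 concentrations from 0.39 to 200 uM, final DMSO 0.5%. Fitted bidirectionally against DMSO.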

The nature of test [13]: APR_HepG2_NuclearSize_24hr: Apredica 24-hour HepG2 Assay for Nuclear Size (AID 2282907). As to conditions: high-content imaging, actives raise or lower the signal. In short, it runs like this:
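Nuclear size from Hoechst 33342-stained, formaldehyde-fixed HepG2 nuclei imaged by high-content microscopy, after 24 h dosing at ten concentrations from 0.39 to 200 uM in 0.5% DMSO; gain or loss relative to DMSO baseline.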

The nature of test [14]: APR_HepG2_CellLoss_24hr: Apredica 24-hour HepG2 Assay for Cell Loss (AID 2282908).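 As to AC50: fit in both directions so a hit may be cell loss or gain.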 As to conditions: high-content imaging. An outline of the steps: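 Nuclei stained with Hoechst 33342 after formaldehyde fixation (3.7%) were imaged at 20x to count cells. Exposure lasted 24 hr, at ten concentrations from 0.39 to 200 uM in duplicate, with 0.5% v/v DMSO. Fit bidirectional, relative to DMSO.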

The nature of test [15]: APR_HepG2_MitoticArrest_24hr: Apredica 24-hour HepG2 Assay for Mitotic Arrest (AID 2282910). As to conditions: high-content imaging, actives raise or lower the signal. An outline of the steps: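 High-content imaging of fixed HepG2 cells labeled with Hoechst 33342 and anti-phospho-histone H3, after 24 h treatment. Ten concentrations 0.39 to 200 uM in duplicate, final DMSO 0.5%; changes fitted both directions relative to DMSO.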

Test [16] can be described thus: APR_HepG2_MitoMembPot_24hr: Apredica 24-hour HepG2 Assay for Mitochondrial Membrane Potential (AID 2282911). As to conditions: imaging, actives raise or lower the signal. In short, it runs like this:
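Mitochondrial dye uptake (MitoTracker Red CMXRos, 250 nM, 30 min pre-fixation) in HepG2 after 24 hr compound exposure, 0.39–200 uM; ArrayScan images at 20x, activity fitted in both directions relative to DMSO.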

The nature of test [17]: APR_HepG2_MitoMass_24hr: Apredica 24-hour HepG2 Assay for Mitochondrial Mass (AID 2282912). As to conditions: high-content imaging, actives raise or lower the signal. In short, it runs like this: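 Endpoint is MitoTracker Red CMXRos (250 nM, 30 min, pre-fixation) intensity from 20x high-content imaging, nuclei located by Hoechst. Human HepG2 cells received ten concentrations from 0.39 to 200 uM in 0.5% DMSO for 24 hr, duplicate wells. Bidirectional fit relative to DMSO.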

Test [18] is described as follows: APR_HepG2_p53Act_24hr: Apredica 24-hour HepG2 Assay for p53 Activation (AID 2282913).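 Also: p53 protein immunofluorescence averaged per cell in HepG2 with Hoechst nuclei.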 As to conditions: high-content imaging, actives raise or lower the signal. In short, it runs like this:
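Following 24 hr dosing of HepG2 at 0.39–200 uM, the cells undergo formaldehyde fixation, Triton permeabilization and multiplexed antibody labeling that includes p53 (Cy5). Signal from the imaging is referenced to DMSO solvent controls.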

A short description of test [19]: APR_HepG2_CellCycleArrest_72hr: Apredica 72-hour HepG2 Assay for Cell Cycle Arrest (AID 2282914). As to conditions: high-content imaging, actives raise or lower the signal. An outline of the steps: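 Using multiplexed high-content imaging, HepG2 nuclei stained with Hoechst 33342 (2 ug/mL) were analysed for DNA content after fixation and permeabilization. Treatment lasted 72 hr across 0.39–200 uM in duplicate with final DMSO 0.5% v/v; DMSO served as negative control.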

A short description of test [20]: APR_HepG2_MicrotubuleCSK_24hr: Apredica 24-hour HepG2 Assay for Microtubule CSK Stabilty (AID 2282909). As to conditions: HepG2 microtubule cytoskeleton imaging, actives raise or lower the signal. In short, it runs like this: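 Fixed HepG2 cells were stained for alpha-tubulin and imaged after 24 hr exposure to ten concentrations spanning 0.39–200 uM in 0.5% DMSO. Signal change was fitted in both directions relative to DMSO; taxol was the positive control.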

Structures are written as SMILES. Results filed as inconclusive are left out. Activity calls are given as the source filed them. The calls were made as follows, unless noted: active = hit-call score of the fitted dose curve at least 0.9, where 1 is the maximum; inactive = score below 0.9.

On to `CCNc1nc(Cl)nc(NCC)n1`, for which the call in [1], in test [2], in test [3], in test [4], in test [5] and in [6] was inactive. Also, the compound was called inactive in test [7], in test [8], in test [9], in [10], in [11] and in [12]. Besides, the call in test [13], in test [14], in test [15], in [16], in test [17] and in [18] was inactive. In addition, the call in test [19] was inactive.

For the compound `Cc1cc(Cl)ccc1OCC(=O)O`, the compound was classed as inactive in test [1], in test [2], in [3], in test [4], in test [7] and in [8]. The outcome in test [9], in [10], in test [11], in [14], in [20] and in test [15] was inactive. Besides, the result in test [16], in [17], in test [18] and in test [19] was inactive.

Turning to `CCc1nn(C)c(C(=O)NCc2ccc(C(C)(C)C)cc2)c1Cl`, the outcome in test [1], in test [3], in [4], in [6], in [7] and in test [8] was inactive. Moreover, the call in test [10], in test [11], in [15], in test [16], in [17] and in test [18] was inactive. The result in test [19] was inactive. The figures for the half-maximal activity concentration (AC50) in [2] and in [14] were 0.0183 µM (active) and 86.9 µM (active), respectively.

Regarding `O=C(O)COc1nc(Cl)c(Cl)cc1Cl`, the compound was called inactive in test [1], in test [2], in test [3], in test [4], in test [5] and in test [8]. For the same compound, the outcome in [10], in [11], in test [13], in test [14], in test [15] and in test [16] was inactive. The compound was called inactive in test [17], in test [18] and in test [19].

For `CS/C(C)=N/OC(=O)N(C)SN(C)C(=O)O/N=C(\C)SC`, the call in [1], in test [4], in test [8], in test [9], in test [10] and in [11] was inactive. The result in [15], in [16], in test [17], in test [18] and in test [19] was inactive. For the same compound, the AC50 in [2] is 0.164 µM (active); in test [3], 45.7 µM (active); in test [7], 29.7 µM (active); in [14], 47.4 µM (active).

For the compound `CCCCNC(=O)n1c(NC(=O)OC)nc2ccccc21`, the result in test [1], in test [2], in test [3], in [4], in test [5] and in [8] was inactive. For the same compound, the compound was classed as inactive in test [10], in [13], in test [20], in test [15], in test [16] and in [17]. The result in test [18] was inactive. The AC50 in test [11] is 22.7 µM (active); in test [14], 12.4 µM (active); in test [19], 17 µM (active).

By AC50 is commonly meant the concentration at which the activity in the assay is half-maximal.
